Records with an inconclusive call do not appear. A number with no mark means an inactive call. Calls come from the whole dose curve; as a rule, active = well fitted activation curve with a large enough effect in the signal ratio in the repeat runs (not every such curve was filed as active); inconclusive = weak or mixed curves, or effect the other way; inactive = flat fitted curve, though single readings scatter; the % refers to the signal ratio.
% is set by controls: 0 for no effect and ±100 for the full control effect.

Sequence of Estrogen receptor beta (Homo sapiens) (Q92731 whole entry, looked up): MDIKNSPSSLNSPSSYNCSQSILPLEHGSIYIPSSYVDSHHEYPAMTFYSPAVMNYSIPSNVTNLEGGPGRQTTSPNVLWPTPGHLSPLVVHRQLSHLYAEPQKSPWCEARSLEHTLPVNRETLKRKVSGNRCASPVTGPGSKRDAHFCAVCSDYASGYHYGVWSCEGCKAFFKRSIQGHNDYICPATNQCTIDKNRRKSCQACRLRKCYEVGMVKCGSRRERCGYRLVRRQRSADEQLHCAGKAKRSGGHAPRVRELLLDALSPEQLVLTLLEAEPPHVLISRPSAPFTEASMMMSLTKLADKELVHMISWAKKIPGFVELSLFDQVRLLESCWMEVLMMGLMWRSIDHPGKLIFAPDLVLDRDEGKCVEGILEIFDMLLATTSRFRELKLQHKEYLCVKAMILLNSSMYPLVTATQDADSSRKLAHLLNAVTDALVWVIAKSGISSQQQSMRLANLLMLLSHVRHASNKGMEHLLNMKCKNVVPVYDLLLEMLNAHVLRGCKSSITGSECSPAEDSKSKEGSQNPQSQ

The target in this experiment is Estrogen receptor beta (Homo sapiens) (UniProt Q92731). Briefly: qHTS assay to identify small molecule agonists of the estrogen receptor beta (ER-beta) signaling pathway (AID 1259377). As to conditions: ER-beta-UAS-bla HEK293T, beta-lactamase FRET ratio, 16 h; series mostly up to 92.4 µM; activation: at the top concentration. The text has this:
U.S. Tox21 Program National Center for Advancing Translational Sciences [NCATS] NIH Chemical Genomics Center [NCGC] U.S. Environmental Protection Agency [EPA] National Institutes of Environmental Health Sciences [NIEHS] National Toxicology Program [NTP] U.S. Food and Drug Administration [FDA] Tox21 Assay Overview: Estrogen receptor (ER), a nuclear hormone receptor, plays an important role in development, metabolic homeostasis and reproduction. Two subtypes of ER, ER-alpha and ER-beta, have similar expression patterns with some uniqueness in both types. Endocrine disrupting chemicals (EDCs) and their interactions with steroid hormone receptors like ER causes disruption of normal endocrine function. To identify the compounds that activate ER signaling, an ER beta-UAS-bla GripTite cell line (Life technologies, Madison, WI, USA) containing a beta-lactamase reporter gene under the control of an Upstream Activator Sequence (UAS) was used to screen Tox21 10K compound library.
Tox21 Assay Protocol Summary: ER-beta-UAS-bla HEK293T cells were dispensed at 2,000 cells/5 uL of assay medium containing 2% charcoal stripped FBS per well into black wall/clear-bottom 1536-well plates using a Multidrop Combi (ThermoFisher Scientific, Waltham, MA) dispenser. After the assay plates were incubated at a 37C and 5% CO2 for 6 hr, 23 nL of compounds dissolved in DMSO, positive controls or DMSO only was transferred to the assay plate by a Pintool station (Kalypsys, San Diego, CA). The plates were incubated at 37C and 5% CO2 for 16 hr. Then 1 uL of LiveBLAzerTM B/G FRET substrate was added using a BioRAPTR FRD (Flying Reagent Dispenser, Aurora Discovery, San Diego, CA). After the plates were incubated at room temperature for 2 hours, fluorescence intensity was measured by an Envision plate reader (PerkinElmer, Shelton, CT).
(In general: Quantitative high-throughput screening tests each substance at several concentrations.)
As to `CCCCCCCCSCC`, the “activation” value is -1.55%.
The result for `CCCC/C=C/C=C\C=O` reads -4.43%; that for `CNS(=O)(=O)CCc1ccc2[nH]cc(C3CCN(C)CC3)c2c1`, -0.11% [at 42.5 µM]; that for `O=C(Nc1ccc(Cl)c(Cl)c1)C1CC1`, -2.16% [at 42.5 µM].
Consider `CC1=C(C(=O)O)N2C(=O)[C@@H](NC(=O)[C@H](N)c3ccc(O)cc3)[C@H]2SC1`, for which the “activation” value was -0.0358% [at 42.5 µM].
As for `N[C@@H](CCC(=O)Nc1ccc([N+](=O)[O-])cc1)C(=O)O`, the figure is 0.346%.
The result for `CCCOC(OCCC)OCCC` reads 2.74%; that for `NCCN1CCOCC1`, -1.49%; that for `CCCCCCOc1ccccc1C(N)=O`, 1.32% [at 42.5 µM].
The result for `O=C(O)CCSSCCC(=O)O` reads 0.187%; that for `CCCCCCOC(=O)CC`, 2.02%; that for `O=C1CC(c2ccc(Cl)cc2)CC(=O)N1`, 1.55% [at 42.5 µM].
For the compound `CCCCCCCCCC(C)=O`, the “activation” value is 0.671%.
As for `COc1cc(C(=S)N2CCOCC2)cc(OC)c1OC`, the figure is 8.65% [at 42.5 µM].
The result for `CCCN1C[C@H](CSC)C[C@@H]2c3cccc4[nH]cc(c34)C[C@H]21` reads -0.521% [at 42.5 µM]; that for `CC(C)N(c1ccccc1)C(C)C`, -0.789%; that for `N#Cc1ccc(C(=O)O)cc1`, 4.94%.
As for `CCN(C)C(=O)Oc1cccc([C@H](C)N(C)C)c1`, the figure is 2.97% [at 42.5 µM].
In the case of `Oc1ccccc1-c1nnco1`, the “activation” value is 1.59% [at 42.5 µM].
The result for `O=C(O)C(=O)Cc1ccccc1` reads 0.619%; that for `CC(C)(C)c1nnc(NS(=O)(=O)c2ccc(N)cc2)s1`, 0.15% [at 42.5 µM]; that for `Cc1ccc(C=O)cc1C`, 6.38%.
The result for `COC(=O)[C@@H]1[C@H]2C[C@H]3c4[nH]c5ccccc5c4CCN3C[C@@H]2CC[C@@H]1O` reads 3.23% [at 42.5 µM]; that for `Cc1ccccc1C(=O)Nc1ccc(C(=O)N2CCCC(N(C)C)c3ccccc32)cc1` (stereo not given), -0.941% [at 42.5 µM]; that for `CCOC(=O)[C@H](CCc1ccccc1)N[C@@H](C)C(=O)N1C(=O)N(C)C[C@H]1C(=O)O`, 5.39% [at 42.5 µM].
The result for `OCCC(F)(F)C(F)(F)C(F)(F)C(F)(F)C(F)(F)C(F)(F)C(F)(F)C(F)(F)F` reads 3.49%.
Take `CC[C@H](C)C(=O)O[C@H]1C[C@H](O)C=C2C=C[C@H](C)[C@H](CC[C@@H](O)C[C@@H](O)CC(=O)O)[C@H]21`: the “activation” value was -0.0349%.
The result for `CC(=O)OC(C)OC(=O)C(C)c1ccc(-c2ccccc2)c(F)c1` (stereo not given) reads 6.19% [at 42.5 µM]; that for `CC(=O)NCc1c(I)c(NC(C)=O)c(I)c(C(=O)O)c1I`, 0.182% [at 42.5 µM].
In the case of `CC(C)=O`, the “activation” value is -3.56%.
The result for `O=C(CS(=O)Cc1ccco1)NC/C=C\COc1cc(CN2CCCCC2)ccn1` (stereo not given) reads 0.385% [at 42.5 µM].
The result for `C[C@@H](Oc1ccc(CNC(=O)c2cccnc2Oc2ccc3c(c2)OCO3)c(F)c1)C(=O)O` reads 0.566%; that for `CC(C)NCC(O)COc1cccc2[nH]ccc12` (stereo not given), 4.71% [at 42.5 µM]; that for `O=C(OCc1ccccc1)C(=O)OCc1ccccc1`, -2.64%.
The result for `OCCCCC(O)CO` (stereo not given) reads 1.9%; that for `CN1CCN(CC(=O)N2c3ccccc3C(=O)Nc3cccnc32)CC1`, 7.01% [at 8.39 µM]; that for `CCC(C)NC(N)=O` (stereo not given), -0.21%.
Take `COc1cc(N)ccc1C`: the “activation” value was -1.6%.
With `Oc1cn2c(n1)Nc1ccc(Cl)c(Cl)c1C2`, the activation was -3.28% [at 19 µM].
The result for `CC(C)=CCOC(=O)c1ccccc1` reads 9.99%.

The record behind these values is PubChem BioAssay (Tox21).
